This passage reports Potency and PLD induction results from PubChem BioAssay (Tox21).

Where “and” joins values, the source holds several entries; their conditions need not be identical. Identical values can stand only once. Inconclusive results are not listed. Values without a mark were called inactive. Calls of active or inactive are those of the source. Unless noted, calls follow the shape of the dose curve; as a rule, active = well fitted curve in the direction sought with a large enough effect in the repeat runs; inconclusive = weak or mixed curves; inactive = no such curve, though single readings can be large; an effect the other way counts as inactive or inconclusive.

Assay [1] can be described thus: qHTS assay to identify aromatase inhibitors - cell viability counter screen (AID 743084).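 Also: cells stimulated with testosterone during compound exposure; nearly all actives have a fitted effect of over 55% in size.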 Also: potency is read from the fitted curve at half-maximal effect. For orientation: qHTS replaces the single test concentration by a dilution series.
The target in assay [2] is Aryl hydrocarbon receptor (Homo sapiens) (UniProt P35869). As to the kind of experiment: qHTS assay to identify small molecule that activate the aryl hydrocarbon receptor (AhR) signaling pathway (AID 743085).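 Also: HG2L7.5c1 human HepG2 liver cells with stably integrated DRE-driven firefly reporter; series mostly up to about 70 µM; nearly all actives have a fitted effect of over 15% in size.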 The gist of the method:
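Stably transfected human liver carcinoma cells (HG2L7.5c1; 20 DRE-firefly luciferase) were incubated 5 h, dosed, and kept 24 h at 37C. Agonism was scored from increased luciferase luminescence.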

Assay [3] can be described thus: qHTS assay to identify small molecule that activate the aryl hydrocarbon receptor (AhR) signaling pathway - cell viability counter screen (AID 743086). Also: nearly all actives have a fitted effect of over 45% in size. Also: potency is read from the fitted curve at half-maximal effect. The gist of the method:
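HepG2-AhR-luc (HG2L7.5c1) cells, 4000/well, were preincubated 5 h at 37C, exposed to compound in qHTS format for 24 hr at 37C, then given CellTiter-Fluor for 30 min; viability was read as fluorescence in the reporter wells.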

Assay [4] deals with Peroxisome proliferator-activated receptor gamma (Homo sapiens) (UniProt P37231). The assay is described as follows: qHTS assay to identify small molecule agonists of the peroxisome proliferator-activated receptor gamma (PPARg) signaling pathway (AID 743094; active = well fitted activation curve with a large enough effect in the signal ratio in the repeat runs, not every such curve was filed as active; the % refers to the signal ratio). The procedure, abridged:
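GeneBLAzer PPARg UAS-bla HEK293H cells carrying a stably integrated beta-lactamase reporter were pre-incubated 5 h at 37C, then exposed to compounds in DMSO for 17 h at 37C; LiveBLAzer B/G FRET substrate was added for 1 h at room temperature and fluorescence read.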

Assay [5] in a line: qHTS assay to identify small molecule phospholipidosis (PLD) inducers (AID 1259344; active = well fitted curve in the direction sought with a large enough effect; an effect the other way counts as inactive or inconclusive). The procedure, abridged: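 HepG2 cells grown on collagen I take up LipidTOX Red while exposed to compound for 24 h; after fixation they are imaged at 20x and pit metrics are extracted.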
% is scaled to controls: 0 for no effect and ±100 for the full control effect.

Sequence of Peroxisome proliferator-activated receptor gamma (Homo sapiens) (P37231 whole entry, looked up): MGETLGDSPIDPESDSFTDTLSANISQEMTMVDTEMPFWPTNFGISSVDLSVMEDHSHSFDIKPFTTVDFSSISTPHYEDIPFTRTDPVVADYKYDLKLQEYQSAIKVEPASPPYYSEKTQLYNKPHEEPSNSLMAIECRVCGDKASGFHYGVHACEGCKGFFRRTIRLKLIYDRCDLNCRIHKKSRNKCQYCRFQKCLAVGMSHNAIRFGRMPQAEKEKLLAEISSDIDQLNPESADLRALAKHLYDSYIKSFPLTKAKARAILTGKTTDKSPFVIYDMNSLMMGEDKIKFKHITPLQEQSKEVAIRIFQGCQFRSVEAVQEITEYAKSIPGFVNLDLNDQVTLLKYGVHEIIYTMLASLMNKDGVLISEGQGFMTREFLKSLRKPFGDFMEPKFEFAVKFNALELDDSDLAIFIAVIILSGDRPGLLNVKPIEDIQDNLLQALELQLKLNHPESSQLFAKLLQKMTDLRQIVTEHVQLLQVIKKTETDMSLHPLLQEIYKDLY
Sequence of Aryl hydrocarbon receptor (Homo sapiens) (P35869 whole entry, looked up): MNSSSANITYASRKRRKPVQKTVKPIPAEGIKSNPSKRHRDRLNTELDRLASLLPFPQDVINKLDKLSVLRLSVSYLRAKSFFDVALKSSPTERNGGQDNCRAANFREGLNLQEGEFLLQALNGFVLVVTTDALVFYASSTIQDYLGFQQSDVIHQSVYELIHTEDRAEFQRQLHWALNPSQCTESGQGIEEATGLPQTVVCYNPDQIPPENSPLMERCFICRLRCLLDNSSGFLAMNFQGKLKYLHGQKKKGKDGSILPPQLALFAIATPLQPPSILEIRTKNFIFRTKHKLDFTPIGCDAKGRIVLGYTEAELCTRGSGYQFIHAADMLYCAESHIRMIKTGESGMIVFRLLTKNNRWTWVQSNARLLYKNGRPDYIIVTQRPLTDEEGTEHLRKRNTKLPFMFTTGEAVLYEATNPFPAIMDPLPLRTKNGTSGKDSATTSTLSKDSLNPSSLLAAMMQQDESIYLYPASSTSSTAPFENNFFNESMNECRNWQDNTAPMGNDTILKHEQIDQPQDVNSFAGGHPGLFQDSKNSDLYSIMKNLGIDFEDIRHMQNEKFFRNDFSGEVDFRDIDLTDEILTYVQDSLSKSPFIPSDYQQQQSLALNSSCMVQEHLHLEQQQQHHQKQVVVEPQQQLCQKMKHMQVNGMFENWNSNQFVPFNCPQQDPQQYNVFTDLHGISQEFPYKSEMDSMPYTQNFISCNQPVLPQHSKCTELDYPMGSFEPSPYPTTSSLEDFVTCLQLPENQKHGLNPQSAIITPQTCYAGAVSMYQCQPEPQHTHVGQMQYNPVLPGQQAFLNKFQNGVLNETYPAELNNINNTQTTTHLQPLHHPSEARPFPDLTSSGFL

With `CC1(C)S[C@@H]2[C@H](NC(=O)Cc3ccccc3)C(=O)N2[C@H]1C(=O)O`, the Potency result in assay [1], in assay [2], in assay [3], in assay [4] and in assay [5] was “inactive” each time.

In the case of `CN(CCO)CC(O)Cn1cnc2c1c(=O)n(C)c(=O)n2C` (stereo unspecified) (tested in a mixture with another compound), the Potency result in assay [1], in assay [2], in assay [3], in assay [4] and in assay [5] was “inactive” throughout.

Consider `NCCC[C@H](N)C(=O)O`, for which the Potency result in assay [1], in assay [2], in assay [3], in assay [4] and in assay [5] was “inactive” in each case.

For the compound `CN[C@@H]1[C@@H](O)[C@@H](O[C@@H]2[C@@H](O)[C@H](OC3OC(CN)=CCC3N)[C@@H](N)C[C@H]2N)OC[C@]1(C)O` (stereo partly specified), the Potency entry in assay [1], in assay [2], in assay [3] and in assay [5] was “inactive” each time.

As for `CO/N=C(\C(=O)N[C@@H]1C(=O)N2C(C(=O)OCOC(=O)C(C)(C)C)=C(/C=C\c3scnc3C)CS[C@H]12)c1csc(N)n1`, the Potency result in assay [1], in assay [2], in assay [3] and in assay [4] was “inactive” throughout. Besides, in assay [5], the PLD induction is -0.933% [at 7.66 µM].

Regarding `C=C1c2c(Cl)ccc(O)c2C(O)=C2C(=O)[C@]3(O)C(O)=C(C(N)=O)C(=O)[C@@H](N(C)C)[C@@H]3[C@@H](O)[C@H]12`, the Potency result in assay [1], in assay [2], in assay [3] and in assay [5] was “inactive” each time.

Consider `CCCCC(F)(F)[C@@]1(O)CC[C@H]2[C@@H](CC(=O)[C@@H]2CCCCCCC(=O)O)O1`, for which the Potency entry in assay [1], in assay [2], in assay [3] and in assay [5] was “inactive” throughout.

Consider `C/C=C1\NC(=O)[C@H]2CSSCC/C=C/[C@H](CC(=O)N[C@H](C(C)C)C(=O)N2)OC(=O)C(C(C)C)NC1=O` (stereo partly specified), for which the results for the Potency in assay [1] and in assay [3] were 13.3 µM (active) and 15 µM (active), respectively. Moreover, the Potency entry in assay [2] and in assay [5] was “inactive” throughout.

As for `Cc1c(O)cc2c(c1C)O[C@](C)(CCC[C@H](C)CCC[C@H](C)CCCC(C)C)CC2`, the Potency result in assay [1], in assay [2], in assay [3], in assay [4] and in assay [5] was “inactive” in each case.

For the compound `CO[C@H]1[C@@H](O)[C@H](N)[C@@H](O[C@H]2O[C@H]([C@H](C)N)CC[C@H]2N)[C@H](O)[C@@H]1N(C)C(=O)CN`, the Potency result in assay [1], in assay [2], in assay [3], in assay [4] and in assay [5] was “inactive” each time.

With `CCCCc1cc2c(=O)c(C(=O)OC)c[nH]c2cc1OCc1ccccc1`, the Potency result in assay [1], in assay [2], in assay [3], in assay [4] and in assay [5] was “inactive” each time.

Consider `CCNC(=O)[C@@H]1CCCN1C(=O)[C@H](CCCN=C(N)N)NC(=O)[C@H](CC(C)C)NC(=O)[C@@H](CC(C)C)NC(=O)[C@H](Cc1ccc(O)cc1)NC(=O)[C@H](CO)NC(=O)[C@H](Cc1c[nH]c2ccccc12)NC(=O)[C@H](Cc1cnc[nH]1)NC(=O)[C@@H]1CCC(=O)N1`, for which the Potency result in assay [1], in assay [2], in assay [3], in assay [4] and in assay [5] was “inactive” throughout.

Take `C[N+]1(C)CCN(CC(O)(c2ccccc2)C2CCCCC2)CC1` (stereo unspecified): the Potency entry in assay [1], in assay [2], in assay [3] and in assay [5] was “inactive” each time.

Take `CCCN(CC)C(CC)C(=O)Nc1c(C)cccc1C` (stereo unspecified): the Potency entry in assay [1], in assay [2], in assay [3], in assay [4] and in assay [5] was “inactive” throughout.

As to `O=P(O)(O)C(Sc1ccc(Cl)cc1)P(=O)(O)O`, the Potency result in assay [1], in assay [2], in assay [3], in assay [4] and in assay [5] was “inactive” each time.

As to `CC(C(=O)O)c1ccc(C2CCCCC2)c2ccccc12` (stereo unspecified), the Potency result in assay [1], in assay [2] and in assay [3] was “inactive” in each case. The PLD induction in assay [5] is 0.703% [at 7.66 µM].

As for `COC(=O)CCC(=O)CN`, the Potency result in assay [1], in assay [2], in assay [3] and in assay [5] was “inactive” each time.

Regarding `CN=C(NC)NCc1ccccc1`, the Potency result in assay [1], in assay [2], in assay [3], in assay [4] and in assay [5] was “inactive” throughout.

Regarding `CC1(C)C2CC[C@]3(C)[C@H](C(=O)C=C4[C@@H]5C[C@@](C)(C(=O)O)CC[C@]5(C)CC[C@]43C)[C@@]2(C)CC[C@@H]1O[C@H]1O[C@H](C(=O)O)[C@@H](O)[C@H](O)[C@H]1O[C@@H]1O[C@H](C(=O)O)[C@@H](O)[C@H](O)[C@H]1O` (stereo partly specified), the Potency result in assay [1], in assay [2] and in assay [3] was “inactive” throughout. Besides, the PLD induction in assay [5] was 0.435% [at 7.66 µM].

On to `CCCCCCCCCCCCCCCC(=O)OC[C@@H](NC(=O)C(Cl)Cl)[C@H](O)c1ccc([N+](=O)[O-])cc1`, for which the Potency result in assay [1], in assay [2], in assay [3], in assay [4] and in assay [5] was “inactive” throughout.

For `CCC(C)[C@H]1O[C@]2(C=C[C@@H]1C)C[C@@H]1C[C@@H](C/C=C(\C)[C@@H](O[C@H]3C[C@H](OC)[C@@H](O[C@H]4C[C@H](OC)[C@H](NC(C)=O)[C@H](C)O4)[C@H](C)O3)[C@@H](C)/C=C/C=C3\CO[C@@H]4[C@H](O)C(C)=C[C@@H](C(=O)O1)[C@]34O)O2` (stereo partly specified), the Potency result in assay [1], in assay [2] and in assay [5] was “inactive” in each case. Moreover, the Potency in assay [3] was 11.9 µM (active) and 29.8 µM (active).

As for `N[C@@H](C(=O)N[C@@H]1C(=O)N2C(C(=O)O)=C(Cl)CC[C@H]12)c1ccccc1`, the Potency entry in assay [1], in assay [2], in assay [3], in assay [4] and in assay [5] was “inactive” each time.

Regarding `CCC(CN)CC(C)CCNCC(O)CNCC(C)CC(CC)CN` (stereo unspecified), the Potency entry in assay [1], in assay [2], in assay [3] and in assay [4] was “inactive” each time. Also, in assay [5], the PLD induction was -0.745% [at 7.66 µM].
